Test results as given in PubChem BioAssay (NCATS).
Several values for one entry are separate records, joined by “and”; a condition that tells them apart may be missing. Equal entries are not always repeated. Results filed as inconclusive are left out. Activity calls are given as the source filed them. Unless noted, calls follow the shape of the full dose curve.

How the values were obtained:
[1] = biological target: Peroxisome proliferator-activated receptor gamma (Homo sapiens) (UniProt P37231); assay: qHTS assay for small molecule agonists of peroxisome proliferator-activated receptor gamma signaling (AID 588536; active = well fitted curve in the direction sought with a large enough effect in the signal ratio, with a control signal flat, not every such curve was filed as active; the % refers to the signal ratio;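 also: 0% = DMSO basal wells and 100% = rosiglitazone at 2 µM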)
Method in brief: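 HEK293 UAS-bla reporter line, 1% charcoal/dextran FBS; titration, 16 h, 37 C; CCF4 loading 2 h RT; fluorescence 460/530 nm. Normalized to rosiglitazone 2 uM = 100%, DMSO = 0%.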

[2] = biological target: Peroxisome proliferator-activated receptor gamma (Homo sapiens) (UniProt P37231); assay: qHTS assay for small molecule antagonists of peroxisome proliferator-activated receptor gamma signaling (AID 588537; active = well fitted inhibition curve with a large enough effect in the signal ratio, with a control signal flat, not every such curve was filed as active; the % refers to the signal ratio;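 also: reporter cells co-stimulated with 50 nM rosiglitazone agonist during compound treatment; % of control where 0% means no effect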)
Method in brief: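 Antagonist mode, beta-lactamase reporter in HEK293; charcoal/dextran FBS 1%; 3000 cells/well, 37 C 6-6.5 h; cpd titration + rosiglitazone 50 nM final, 16 h 37 C; CCF4, 2 h RT; 460/530 nm; Hill fit → IC50, efficacy.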

[3] = biological target: Vitamin D3 receptor (Homo sapiens) (UniProt P11473); assay: qHTS assay for small molecule antagonists of vitamin D receptor signaling (AID 588541);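 also: receptor activated by calcitriol during compound treatment; series mostly up to about 77 µM; % is scaled to controls: 0 for no effect and ±100 for the full control effect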
Method in brief: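 Antagonist-mode beta-lactamase reporter assay: HEK293T VDR-UAS-bla cells were exposed to titrated compound alongside 1-alpha,25-dihydroxyvitamin D3 at 3 nM final for 16 h. Values were normalized to the 50 nM agonist control and DMSO basal, with IC50 and efficacy from Hill equation fits.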

[4] = qHTS assay for small molecule agonists of retinoid X receptor alpha signaling (AID 588544); details: HEK293T RXRa-UAS-bla, beta-lactamase reporter, 18 h; 530 nm emission
[5] = biological target: Retinoic acid receptor RXR-alpha (Homo sapiens) (UniProt P19793); assay: as above
[6] = biological target: Thyroid hormone receptor beta (Homo sapiens) (UniProt P10828); assay: qHTS assay for small molecule agonists of thyroid hormone receptor beta signaling (AID 588545);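 also: 0% = DMSO only and 100% = 10 nM T3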
Method in brief: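 TR-UAS-bla GripTite HEK 293 cells (2500/well, medium with 2% charcoal/dextran FBS) were treated in agonist mode for 18 h at 37 C, titrated. Beta-lactamase was read by CCF4 ratio after 2 h; normalized to 10 nM T3 (100%) and DMSO, Hill-fitted for EC50 and efficacy.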

[7] = qHTS assay for small molecule antagonists of retinoid X receptor alpha signaling (AID 588546; active = well fitted inhibition curve with a large enough effect in the signal ratio, with a control signal flat, not every such curve was filed as active; the % refers to the signal ratio;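 also: cells stimulated with 9-cis-retinoic acid as agonist; % is scaled to controls: 0 for no effect and ±100 for the full control effect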); details: HEK293T RXRa-UAS-bla, beta-lactamase ratio, antagonist mode; measured here: W530 green channel, cytotoxicity proxy
Method in brief: (§1)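 Beta-lactamase reporter inhibition, read as CCF4 fluorescence ratio (ex 405, em 460/530 nm) after 2 h at RT. HEK293T UAS-bla cells, 2500/well, were stimulated with 9-cis-RA at 500 or 100 nM final alongside test compound for 18 h at 37 C.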

[8] = biological target: Retinoic acid receptor RXR-alpha (Homo sapiens) (UniProt P19793); assay: as above; details: HEK293T RXRa-UAS-bla, beta-lactamase ratio, antagonist mode
Method in brief: as §1

[9] = biological target: Voltage-gated inwardly rectifying potassium channel KCNH2 (Homo sapiens) (UniProt Q12809); assay: qHTS Assay for Small Molecule Inhibitors of the Human hERG Channel Activity (AID 588834; active = well fitted inhibition curve with a large enough effect;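 also: lower thallium flux fluorescence means stronger hERG block; nearly all actives have a fitted effect of over 50% in size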; also: potency is read from the fitted curve at half-maximal effect)
Method in brief: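 Measured: FluxOR fluorescence after thallium stimulation in U2OS cells transduced with hERG by baculovirus. Compounds pre-incubated around 10 min; medium Opti-MEM with 2% FCS. AC50 from Hill equation.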

[10] = biological target: Peroxisome proliferator-activated receptor delta (Homo sapiens) (UniProt Q03181); assay: qHTS assay for small molecule agonists of peroxisome proliferator-activated receptor delta signaling (AID 588534);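 also: 0% = DMSO basal wells and 100% = positive control agonist at 10 µM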
Method in brief: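 Fluorescence from CCF4 substrate cleavage by beta-lactamase reporter, read 2 hrs at RT, measured agonist activity. Compounds were tested with 18 hrs exposure at 37 C. Concentration-response data fitted to Hill equation.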

[11] = biological target: Thyroid hormone receptor beta (Homo sapiens) (UniProt P10828); assay: qHTS assay for small molecule antagonists of thyroid hormone receptor beta signaling (AID 588547; active = well fitted inhibition curve with a large enough effect in the signal ratio, with a control signal flat, not every such curve was filed as active; the % refers to the signal ratio;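 also: cells stimulated with 0.4 nM T3 agonist during compound exposure; series mostly up to about 77 µM; % is scaled to controls: 0 for no effect and ±100 for the full control effect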); details: TR-UAS-bla HEK293, beta-lactamase ratio, antagonist mode, 18 h
Method in brief: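 Inhibition of T3-driven (0.4nM final) beta-lactamase reporter activity was measured over 0.59 nM to 92 uM compound after 18 h at 37 C. The cells were GripTite HEK293 TR-UAS-bla in charcoal/dextran-stripped serum, with CCF4 ratio read-out and IC50 from Hill fits.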

[12] = biological target: Vitamin D3 receptor (Homo sapiens) (UniProt P11473); assay: qHTS assay for small molecule agonists of vitamin D receptor signaling (AID 588543);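 also: 0% = DMSO basal and 100% = reference agonist control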
Method in brief: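 qHTS in agonist mode: compound titrations stimulate a VDR-driven β-lactamase reporter in HEK293T cells over 16 h at 37 °C. Response normalized to 50 nM 1α,25-dihydroxyvitamin D3 = 100%, DMSO = 0%; Hill fitting gives EC50 and maximal response.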

[13] = biological target: Luciferin 4-monooxygenase (Photinus pyralis) (UniProt P08659); assay: Biochemical firefly luciferase enzyme assay for NPC (AID 624030; active = well fitted inhibition curve with a large enough effect;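 also: purified P. pyralis luciferase at 10 nM with luciferin and ATP substrate; series mostly up to about 59 µM; 0% = DMSO and -100% = full luciferase inhibition by PTC124 control; nearly all actives have a fitted effect of over 70% in size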)
Method in brief: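 Direct inhibition of firefly luciferase enzyme (10 nM final, 50 mM Tris Acetate) assessed by luminescence within 5 minutes. Percent activity scaled between DMSO and PTC124 positive control, with concentration-effect curves classified by fit quality and response.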

[14] = qHTS assay for small molecule antagonists of peroxisome proliferator-activated receptor delta signaling (AID 588535; active = well fitted inhibition curve with a large enough effect in the signal ratio, with a control signal flat, not every such curve was filed as active; the % refers to the signal ratio;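 as to max response: cells co-treated with a PPAR-delta agonist as stimulator during compound exposure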); details: HEK293T PPARd-UAS-bla, beta-lactamase FRET ratio, 18 h; 460 nm channel
Method in brief: (§2)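 HEK293T PPAR-delta-UAS-bla cells, 4000/well, 2% charcoal/dextran FBS; 5 h 37 C; cpd titration; 18 h 37 C; CCF4 2 h RT; FI 460/530 nm; Hill fit → IC50, efficacy.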

[15] = biological target: Peroxisome proliferator-activated receptor delta (Homo sapiens) (UniProt Q03181); assay: as above
Method in brief: as §2

Sequence of Peroxisome proliferator-activated receptor gamma (Homo sapiens) (P37231 whole entry, looked up): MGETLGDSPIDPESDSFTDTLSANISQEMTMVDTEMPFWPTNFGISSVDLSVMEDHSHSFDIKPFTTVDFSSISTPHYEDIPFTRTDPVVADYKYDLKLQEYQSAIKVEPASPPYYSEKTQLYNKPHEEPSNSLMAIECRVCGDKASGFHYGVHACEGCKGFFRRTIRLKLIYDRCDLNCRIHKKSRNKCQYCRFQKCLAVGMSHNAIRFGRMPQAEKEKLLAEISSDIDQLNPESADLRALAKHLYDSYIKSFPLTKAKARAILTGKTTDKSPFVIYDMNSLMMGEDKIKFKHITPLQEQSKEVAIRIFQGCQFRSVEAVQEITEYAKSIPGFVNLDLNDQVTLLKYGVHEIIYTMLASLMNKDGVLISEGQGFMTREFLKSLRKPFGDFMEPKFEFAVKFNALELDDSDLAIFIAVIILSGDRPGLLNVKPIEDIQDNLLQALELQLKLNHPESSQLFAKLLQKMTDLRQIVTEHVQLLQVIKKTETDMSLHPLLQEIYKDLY
Sequence of Luciferin 4-monooxygenase (Photinus pyralis) (P08659 whole entry, looked up): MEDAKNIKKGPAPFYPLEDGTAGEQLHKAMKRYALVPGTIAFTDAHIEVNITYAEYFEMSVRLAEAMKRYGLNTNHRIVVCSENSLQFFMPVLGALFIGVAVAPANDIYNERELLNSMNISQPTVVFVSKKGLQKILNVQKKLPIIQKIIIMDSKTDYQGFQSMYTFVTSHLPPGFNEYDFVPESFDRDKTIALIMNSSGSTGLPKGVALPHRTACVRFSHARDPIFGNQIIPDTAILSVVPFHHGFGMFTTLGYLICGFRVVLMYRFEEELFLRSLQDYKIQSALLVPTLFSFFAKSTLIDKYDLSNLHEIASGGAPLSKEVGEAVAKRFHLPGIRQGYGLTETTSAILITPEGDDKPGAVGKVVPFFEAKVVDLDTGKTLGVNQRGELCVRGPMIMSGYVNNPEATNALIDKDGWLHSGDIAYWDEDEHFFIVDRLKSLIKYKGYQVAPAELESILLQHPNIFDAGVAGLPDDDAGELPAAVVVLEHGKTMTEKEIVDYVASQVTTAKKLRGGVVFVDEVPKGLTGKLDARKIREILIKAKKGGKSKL
Sequence of Vitamin D3 receptor (Homo sapiens) (P11473 whole entry, looked up): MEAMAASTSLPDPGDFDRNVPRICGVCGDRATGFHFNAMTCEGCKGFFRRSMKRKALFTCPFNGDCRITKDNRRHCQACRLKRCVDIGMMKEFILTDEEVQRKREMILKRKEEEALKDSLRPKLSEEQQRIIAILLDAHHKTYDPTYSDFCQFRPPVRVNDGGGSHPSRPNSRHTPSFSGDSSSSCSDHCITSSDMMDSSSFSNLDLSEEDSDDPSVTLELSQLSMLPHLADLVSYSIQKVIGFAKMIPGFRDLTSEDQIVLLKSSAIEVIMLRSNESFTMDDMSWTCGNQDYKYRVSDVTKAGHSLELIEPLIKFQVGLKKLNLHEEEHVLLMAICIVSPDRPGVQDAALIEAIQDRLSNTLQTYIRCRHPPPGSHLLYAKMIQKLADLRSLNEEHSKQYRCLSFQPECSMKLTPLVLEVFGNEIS
Sequence of Peroxisome proliferator-activated receptor delta (Homo sapiens) (Q03181 whole entry, looked up): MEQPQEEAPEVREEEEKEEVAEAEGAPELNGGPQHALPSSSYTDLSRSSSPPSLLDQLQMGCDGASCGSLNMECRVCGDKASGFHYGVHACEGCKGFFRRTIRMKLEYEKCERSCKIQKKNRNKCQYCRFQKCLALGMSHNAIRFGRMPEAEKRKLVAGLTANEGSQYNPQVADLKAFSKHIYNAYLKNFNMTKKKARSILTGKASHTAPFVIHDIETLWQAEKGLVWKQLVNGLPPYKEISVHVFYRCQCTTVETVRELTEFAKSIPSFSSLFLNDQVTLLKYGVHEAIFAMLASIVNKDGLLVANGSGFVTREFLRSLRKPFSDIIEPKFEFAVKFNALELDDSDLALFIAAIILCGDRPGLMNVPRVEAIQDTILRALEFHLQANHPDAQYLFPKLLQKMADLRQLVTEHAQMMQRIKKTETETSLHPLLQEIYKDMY
Sequence of Thyroid hormone receptor beta (Homo sapiens) (P10828 whole entry, looked up): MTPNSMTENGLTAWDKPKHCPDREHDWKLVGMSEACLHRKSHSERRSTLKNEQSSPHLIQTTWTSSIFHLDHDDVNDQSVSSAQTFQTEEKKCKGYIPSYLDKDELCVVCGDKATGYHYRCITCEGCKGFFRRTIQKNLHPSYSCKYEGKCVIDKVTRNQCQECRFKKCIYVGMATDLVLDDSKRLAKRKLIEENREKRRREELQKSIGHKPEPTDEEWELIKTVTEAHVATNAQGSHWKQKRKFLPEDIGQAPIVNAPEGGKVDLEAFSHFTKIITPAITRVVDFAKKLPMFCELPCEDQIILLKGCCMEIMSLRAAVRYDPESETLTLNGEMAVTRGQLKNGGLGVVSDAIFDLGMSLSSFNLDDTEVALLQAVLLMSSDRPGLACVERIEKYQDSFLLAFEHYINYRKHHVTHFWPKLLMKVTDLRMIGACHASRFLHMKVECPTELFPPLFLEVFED
Sequence of Retinoic acid receptor RXR-alpha (Homo sapiens) (P19793 whole entry, looked up): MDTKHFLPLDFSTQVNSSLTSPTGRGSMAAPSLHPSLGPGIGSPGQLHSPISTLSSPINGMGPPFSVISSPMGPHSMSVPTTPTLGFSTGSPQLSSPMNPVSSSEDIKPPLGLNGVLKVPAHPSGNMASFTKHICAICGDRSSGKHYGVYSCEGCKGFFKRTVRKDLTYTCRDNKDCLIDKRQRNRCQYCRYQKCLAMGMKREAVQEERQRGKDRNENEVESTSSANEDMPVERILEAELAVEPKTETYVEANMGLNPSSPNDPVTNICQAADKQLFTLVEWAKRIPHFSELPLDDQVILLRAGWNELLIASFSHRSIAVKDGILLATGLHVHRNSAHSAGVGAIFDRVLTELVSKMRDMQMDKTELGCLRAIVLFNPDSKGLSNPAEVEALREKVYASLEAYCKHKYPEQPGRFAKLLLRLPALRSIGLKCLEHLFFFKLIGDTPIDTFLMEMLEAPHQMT
Sequence of Voltage-gated inwardly rectifying potassium channel KCNH2 (Homo sapiens) (Q12809 whole entry, looked up): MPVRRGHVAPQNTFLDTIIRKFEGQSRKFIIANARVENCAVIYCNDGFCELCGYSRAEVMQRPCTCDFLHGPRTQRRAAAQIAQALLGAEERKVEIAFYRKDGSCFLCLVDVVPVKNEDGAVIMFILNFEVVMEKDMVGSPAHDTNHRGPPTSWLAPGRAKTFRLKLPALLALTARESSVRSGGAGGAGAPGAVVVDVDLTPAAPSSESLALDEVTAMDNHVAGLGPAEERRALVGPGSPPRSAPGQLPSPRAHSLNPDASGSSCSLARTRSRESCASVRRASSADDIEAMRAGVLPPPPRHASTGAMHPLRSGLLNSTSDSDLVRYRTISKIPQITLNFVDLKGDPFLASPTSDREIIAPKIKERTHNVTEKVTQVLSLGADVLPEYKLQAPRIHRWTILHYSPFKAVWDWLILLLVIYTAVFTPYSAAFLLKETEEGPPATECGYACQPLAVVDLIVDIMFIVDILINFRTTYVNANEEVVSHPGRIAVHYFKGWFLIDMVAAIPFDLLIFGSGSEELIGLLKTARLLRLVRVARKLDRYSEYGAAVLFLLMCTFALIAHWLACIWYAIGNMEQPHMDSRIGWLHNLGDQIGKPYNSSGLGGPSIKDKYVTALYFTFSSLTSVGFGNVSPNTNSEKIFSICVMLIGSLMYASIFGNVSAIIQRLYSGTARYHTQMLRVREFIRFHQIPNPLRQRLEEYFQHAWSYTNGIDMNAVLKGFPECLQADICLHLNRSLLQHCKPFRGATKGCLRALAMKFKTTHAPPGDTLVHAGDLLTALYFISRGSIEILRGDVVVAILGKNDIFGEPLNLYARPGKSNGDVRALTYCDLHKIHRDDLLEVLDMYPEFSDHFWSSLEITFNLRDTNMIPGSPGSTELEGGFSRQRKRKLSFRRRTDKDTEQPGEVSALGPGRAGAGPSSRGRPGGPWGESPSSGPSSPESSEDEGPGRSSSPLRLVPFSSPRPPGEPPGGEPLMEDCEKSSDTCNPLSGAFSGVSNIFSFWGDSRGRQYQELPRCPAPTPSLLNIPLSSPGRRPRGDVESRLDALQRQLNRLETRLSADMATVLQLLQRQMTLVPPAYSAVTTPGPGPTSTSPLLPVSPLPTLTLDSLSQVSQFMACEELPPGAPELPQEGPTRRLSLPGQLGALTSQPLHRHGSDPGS

O=[N+]([O-])/N=C1\NCCN1Cc1ccc(Cl)nc1
-17.3%: max response [4]
-10.6%: max response [7]
inactive: outcome [1] | Potency [2] | Potency [3] | Potency [5] | outcome [6] | max response [8] -0.806% | Potency [9]

CC(C)(c1ccc(O)cc1)c1ccc(O)cc1
0.616% and 8.18%: max response [4]
inactive: outcome [10] | Potency [2] | Potency [5] | activity change % (negative = inhibition) [11] -3.91% | Potency [9]

CC(C)Oc1cccc(NC(=O)c2ccccc2C(F)(F)F)c1
0.398%: max response [7]
inactive: outcome [10] | Potency [3] | outcome [12] | outcome [6] | max response [8] -12.2% | activity change % (negative = inhibition) [11] -3.3% | Potency [13]

O=S(=O)(c1ccc(Cl)cc1)c1ccc(Cl)cc1
-4.56% and -1.98%: max response [4]
active: Potency [9] 44.7 µM
-8.84% and -18.1% and 9.46%: max response [14]
-9.45% and -15.5% and -9.97%: max response [7]
inactive: outcome [10] | Potency [15] | outcome [1] | Potency [3] | outcome [12] | Potency [5] | outcome [6] | max response [8] -23.5% and -4.94% and -14.2% | activity change % (negative = inhibition) [11] 9.09% and 5.78% and 14.1% | Potency [13]

O=S(=O)(O)C(F)(F)C(F)(F)C(F)(F)C(F)(F)C(F)(F)C(F)(F)C(F)(F)C(F)(F)F
-5.97% and -3.14%: max response [7]
-11.4% and -1.61%: max response [4]
inactive: outcome [1] | Potency [2] | Potency [3] | outcome [12] | Potency [5] | outcome [6] | max response [8] -2.01% and 4.02% | activity change % (negative = inhibition) [11] -0.756%

CCCCOC(=O)c1ccccc1C(=O)OCc1ccccc1
inactive: outcome [10] | Potency [15] | outcome [1] | Potency [5] | outcome [6] | max response [8] 2.44% and -9.61% | activity change % (negative = inhibition) [11] 11.3% | Potency [13]
-18.4% and -2.86%: max response [14]
-7.26% and -17.3%: max response [7]
-17.6% and 5.59%: max response [4]

Nc1ccc([N+](=O)[O-])cc1
1.67%: max response [7]
inactive: outcome [1] | Potency [3] | outcome [12] | Potency [5] | outcome [6] | max response [8] -12.6% | activity change % (negative = inhibition) [11] -27.9% | Potency [9] | Potency [13]
6.91%: max response [4]

Nc1ccc(Cl)cc1
inactive: outcome [10] | outcome [6] | max response [8] -9.24% | activity change % (negative = inhibition) [11] 5.44% | Potency [9] | Potency [13]
-14.8%: max response [7]

CCOCCOC(C)=O
inactive: outcome [10] | outcome [1] | Potency [2] | Potency [3] | outcome [12] | Potency [5] | max response [8] 11% | activity change % (negative = inhibition) [11] 9.89% | Potency [9] | Potency [13]
-8.15%: max response [4]
-4.94%: max response [7]
